The source of these data is PubChem BioAssay (NCI).

Common to all, as to assay: NCI-60 one-dose screen, 48 h (100 = growth as untreated, 0 = no growth, -100 = all killed)
The test system of one assay is HT29 colon. Particulars: 10 µM unless noted.
The test system of a further assay is SNB-75 CNS. Particulars: 10 µM unless noted.
A further assay relates to SNB-19 CNS. Particulars: 10 µM unless noted.
Another assay relates to U251 CNS. Particulars: 10 µM unless noted.
In another assay the test system is PC-3 prostate. Particulars: 10 µM unless noted.
The next assay has as its system SK-MEL-5 melanoma. Particulars: 10 µM unless noted.
A further assay concerns UACC-62 melanoma. Particulars: 10 µM unless noted.
In a further assay the test system is LOX IMVI melanoma. Particulars: 10 µM unless noted.
The test system of the next assay is SK-MEL-28 melanoma. Particulars: 10 µM.
The test system of a further assay is SK-MEL-2 melanoma. Particulars: 10 µM unless noted.
In a further assay the test system is SN12C renal. Particulars: 10 µM unless noted.
The test system of the next assay is UO-31 renal. Particulars: 10 µM unless noted.
The subject of the next assay is TK-10 renal. Particulars: 10 µM unless noted.
The subject of the next assay is ACHN renal. Particulars: 10 µM unless noted.
The next assay relates to A498 renal. Particulars: 10 µM unless noted.
A further assay deals with CCRF-CEM leukemia. Particulars: 10 µM unless noted.
Another assay has as its system MOLT-4 leukemia. Particulars: 10 µM unless noted.
For the next assay, the system named is SR leukemia. Particulars: 10 µM unless noted.
The test system of a further assay is CAKI-1 renal. Particulars: 10 µM unless noted.

Molecules are shown by their SMILES. This is part of a sample that, as a whole, favours compounds with a hit. Of some 83,000 tested, about 20% had one in any assay.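 Treatment: one concentration, 48 hours, 96-well format. Scoring: percent growth, with anything below 10 considered active.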 Values without a mark were called inactive. Active and inactive are the calls of the source.

As for `CSc1nc2c(c(=O)[nH]1)N=C1c3ccccc3C(=O)C1C(c1ccccc1)N2` (configuration not stated), the growth in the assay with HT29 colon was 5.89% (active); in the assay with SNB-75 CNS, 34.3%; in the assay with SNB-19 CNS it was 39.8%; with U251 CNS, 37.5%; in the assay with PC-3 prostate it was 54.5%; in the assay with SK-MEL-5 melanoma, 16.1%. Also, the growth is 37.8% with UACC-62 melanoma; 51.9% in the assay on LOX IMVI melanoma; 54% in the assay with SK-MEL-28 melanoma; 59% with SK-MEL-2 melanoma; 68.7% in the assay with SN12C renal; 70% in the assay on UO-31 renal. In addition, the growth in the assay with TK-10 renal is 67.8%; in the assay with ACHN renal, 48.7%; with A498 renal it was 45.3%; with CCRF-CEM leukemia, 29%; with MOLT-4 leukemia, 20%; in the assay on SR leukemia it was -35.6% (active).

For `CCN1C(=O)N(CC)C2C1NC(=S)N2/N=C/C=C/c1ccccc1OC` (configuration not stated), the growth with HT29 colon was 2.77% (active); in the assay with SNB-75 CNS, 44.8%; with SNB-19 CNS it was 26.5%; with U251 CNS, 20.8%; in the assay with PC-3 prostate, 25.2%; in the assay on SK-MEL-5 melanoma it was -40.7% (active). Also, the growth with UACC-62 melanoma is 25.8%; in the assay on LOX IMVI melanoma, 21.1%; in the assay on SK-MEL-28 melanoma, 56.7%; with SK-MEL-2 melanoma, 32.6%; with SN12C renal it was 26%; in the assay with UO-31 renal it was 46.3%. Moreover, the growth is 55.2% in the assay with TK-10 renal; 22.9% in the assay on ACHN renal; 28.4% in the assay on CAKI-1 renal; -4.32% (active) in the assay with A498 renal; 13.8% in the assay with CCRF-CEM leukemia; 15.7% in the assay on MOLT-4 leukemia. Further, in the assay on SR leukemia, the growth is 12%.

For `COc1cc(OC)cc(N2C(=O)N(Cc3ccc(C(C)(C)C)cc3)c3ccccc3S2(=O)=O)c1`, the growth in the assay with HT29 colon was 93.7%; in the assay on SNB-75 CNS, 73.9%; in the assay on SNB-19 CNS, 94.7%; with U251 CNS it was 95.9%; in the assay on PC-3 prostate, 84.4%; in the assay on SK-MEL-5 melanoma, 85.8%. Besides, the growth was 90.6% with UACC-62 melanoma; 85.1% with LOX IMVI melanoma; 91.9% with SK-MEL-28 melanoma; 88.5% in the assay on SK-MEL-2 melanoma; 86.1% in the assay on SN12C renal; 54% with UO-31 renal. Besides, the growth was 97.8% with TK-10 renal; 81.2% in the assay on ACHN renal; 98.6% in the assay with A498 renal; 84.7% with CCRF-CEM leukemia; 93.3% with MOLT-4 leukemia; 41.8% in the assay on SR leukemia.

Take `CN(C)CCNc1cc(-c2ccccc2)nc2ccccc12`: the growth in the assay with HT29 colon is -42.2% (active); with SNB-75 CNS it was -69.3% (active); in the assay with SNB-19 CNS, 54.2%; with U251 CNS, -69% (active); with PC-3 prostate, -38.5% (active); with SK-MEL-5 melanoma, -74.3% (active). For the same compound, the growth was -75.9% (active) with UACC-62 melanoma; -84% (active) in the assay on LOX IMVI melanoma; -90.7% (active) in the assay on SK-MEL-28 melanoma; -45.2% (active) in the assay on SK-MEL-2 melanoma; -88.5% (active) with SN12C renal; -94.2% (active) in the assay with UO-31 renal. In addition, the growth in the assay on ACHN renal was -27.5% (active); in the assay on CAKI-1 renal, -36.1% (active); in the assay on A498 renal, 52.4%; with CCRF-CEM leukemia, -9.11% (active); with MOLT-4 leukemia, 0.855% (active); in the assay with SR leukemia, -23.1% (active).

`CCOC(=O)c1cc2c(n1Cc1cccc(OC)c1)-c1oncc1CCC2`: the growth is 10% with HT29 colon; 7.49% (active) in the assay with SNB-75 CNS; 39.4% in the assay with SNB-19 CNS; 27.3% in the assay with U251 CNS; 38.8% in the assay on PC-3 prostate; 1.56% (active) in the assay with SK-MEL-5 melanoma. In addition, the growth in the assay with UACC-62 melanoma was 31%; in the assay with LOX IMVI melanoma it was 33.7%; with SK-MEL-28 melanoma, 47.8%; in the assay on SK-MEL-2 melanoma, 36.9%; in the assay with SN12C renal, 56.7%; with UO-31 renal, 16.7%. The growth in the assay on TK-10 renal is 48.1%; in the assay on ACHN renal it was 47.3%; in the assay with CAKI-1 renal it was 29.6%; with A498 renal it was 6.51% (active); in the assay on CCRF-CEM leukemia it was 3.19% (active); in the assay with MOLT-4 leukemia, 35.8%. Moreover, the growth in the assay with SR leukemia is 10.1%.

Consider `O=C(Nc1ccc(C23CC4CC(CC(c5ccccc5)(C4)C2)C3)cc1)c1cccs1`, for which the growth in the assay on HT29 colon is 53.8%; with SNB-75 CNS, 98.6%; in the assay on SNB-19 CNS it was 91.9%; in the assay with U251 CNS, 69.8%; in the assay on PC-3 prostate it was 60%; in the assay with SK-MEL-5 melanoma it was 56.1%. Further, the growth in the assay with UACC-62 melanoma was 63.8%; in the assay with LOX IMVI melanoma, 76.5%; in the assay with SK-MEL-28 melanoma, 79.5%; in the assay on SK-MEL-2 melanoma, 75.6%; with SN12C renal, 66.7%; in the assay on UO-31 renal, 66.5%. For the same compound, the growth in the assay on TK-10 renal is 76.9%; in the assay on ACHN renal, 76.9%; in the assay with CAKI-1 renal, 77.6%; in the assay with CCRF-CEM leukemia, 56.8%; in the assay with MOLT-4 leukemia, 57.7%.

For the compound `CC(=O)n1cc(-c2c[nH]c3ccccc23)c(-c2ccc(Cl)cc2)n1`, the growth in the assay on HT29 colon was 95.9%; with SNB-75 CNS it was 80.9%; in the assay with SNB-19 CNS, 112%; in the assay with U251 CNS, 74.9%; with PC-3 prostate, 81.5%; with SK-MEL-5 melanoma, 78.8%. The growth in the assay on UACC-62 melanoma was 93.5%; in the assay on LOX IMVI melanoma, 86.8%; in the assay on SK-MEL-28 melanoma it was 93.7%; with SK-MEL-2 melanoma, 97.6%; with SN12C renal, 99.8%; in the assay on UO-31 renal it was 60.5%. Moreover, the growth was 94.9% with TK-10 renal; 78.5% with ACHN renal; 61.2% in the assay with CAKI-1 renal; 82.2% with CCRF-CEM leukemia; 88.2% in the assay on MOLT-4 leukemia.

Regarding `COc1ccc(-c2nc(N3CCN(C(=O)C4CCCCC4)CC3)c3c4c(sc3n2)CCCC4)cc1`, the growth in the assay on HT29 colon was -49.9% (active); with SNB-75 CNS, -66.3% (active); in the assay on SNB-19 CNS it was 69.8%; in the assay on U251 CNS, -78.6% (active); in the assay with PC-3 prostate it was -28.7% (active); with SK-MEL-5 melanoma, 36.5%. The growth is 44.1% in the assay with UACC-62 melanoma; 5.28% (active) in the assay with LOX IMVI melanoma; -24.2% (active) with SK-MEL-28 melanoma; 24.7% in the assay on SK-MEL-2 melanoma; 77.2% in the assay with SN12C renal; -7.01% (active) with UO-31 renal. The growth in the assay on TK-10 renal is -40.1% (active); in the assay with ACHN renal, 33.5%; in the assay with CAKI-1 renal, -12.1% (active); in the assay with CCRF-CEM leukemia it was 5.79% (active); in the assay on MOLT-4 leukemia, 1.83% (active); in the assay with SR leukemia, -33.2% (active).

With `COc1ccc(C2NCCc3c2[nH]c2ccccc32)cc1CN1CCN(c2ccc(F)cc2)CC1` (configuration not stated), the growth is -3.33% (active) in the assay with HT29 colon; 24.4% in the assay with SNB-75 CNS; 77.9% with SNB-19 CNS; 26% with U251 CNS; 44.8% with PC-3 prostate; -40.7% (active) in the assay with SK-MEL-5 melanoma. Also, the growth was 12.5% in the assay on UACC-62 melanoma; 2.51% (active) with LOX IMVI melanoma; 67.9% in the assay with SK-MEL-28 melanoma; 64.1% with SK-MEL-2 melanoma; 55.6% in the assay with SN12C renal; 2.15% (active) with UO-31 renal. For the same compound, the growth in the assay with ACHN renal was 64.7%; with CAKI-1 renal, 28.8%; in the assay on A498 renal it was 89.8%; in the assay on CCRF-CEM leukemia it was 16.3%; with MOLT-4 leukemia it was 23.6%; in the assay on SR leukemia it was 19.9%.
